Screening results (PubChem BioAssay)
Only some compounds are listed: those with a hit (about 2.4% of all), similar ones and a draw of the others.
Cruzain Triton – cruzain (T. cruzi) inhibition with detergent; P25779; purified cruzain, Z-FR-AMC fluorescence, 0.01% Triton; Potency, µM, inactives show max response, negative = inhibition, actives largely listed as inhibitors; 200,000 compounds, 0.43% hits; AID 1478;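 further: plate controls were neutral wells for no effect and buffer without enzyme for full effect; nearly all actives have a fitted effect of over 40% in size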
Target sequence (P25779 123-467 limits assumed): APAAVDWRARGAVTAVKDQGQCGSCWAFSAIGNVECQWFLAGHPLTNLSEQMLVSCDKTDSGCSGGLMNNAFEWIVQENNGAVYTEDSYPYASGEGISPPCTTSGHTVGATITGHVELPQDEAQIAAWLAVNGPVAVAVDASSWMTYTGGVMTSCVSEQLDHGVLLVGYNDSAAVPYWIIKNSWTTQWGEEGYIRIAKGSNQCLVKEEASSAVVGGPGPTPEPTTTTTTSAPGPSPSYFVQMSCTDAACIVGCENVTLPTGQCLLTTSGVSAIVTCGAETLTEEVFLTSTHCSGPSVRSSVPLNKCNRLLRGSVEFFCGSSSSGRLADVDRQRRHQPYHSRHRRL
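Enzyme 1.5 nM, Z-FR-AMC 2 uM, NaOAc 100 mM pH 5.5, DTT 5 mM, Triton X-100 0.01%; 15 min RT compound preincubation; kinetic ex360/em450, 60 s delta.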
Cruzain noTriton – blocks cruzain activity in detergent-free assay | 200,000 compounds, 2.3% hits | P25779 | purified cruzain, Z-FR-AMC fluorescence, no detergent | Potency, µM, for inactives: max response, negative = inhibition, most hits filed as inhibitors;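 further: plate controls were enzyme without inhibitor for no effect and buffer without enzyme for full effect; nearly all actives have a fitted effect of over 40% in size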
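Purified cruzain at 1.5 nM, pre-incubated 15 min with compound at room temperature in 100 mM sodium acetate pH 5.5, 5 mM DTT, 0.00005% Triton X-100. Reaction started with 2 uM Z-FR-AMC; AMC fluorescence increase over 60 s gives rate.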
Papain counter – blocks papain protease activity, flagging nonselective cruzain hits. shares compounds with Cruzain Triton. purified papain, Z-FR-AMC fluorescence cleavage. Potency, µM, for the others: max response, negative = inhibition, usual class: inhibitors. 410 compounds, 41% hits. AID 2161;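 further: 0% = no-compound wells and -100% = no-enzyme wells; nearly all actives have a fitted effect of over 35% in size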
Target sequence (P00784 whole entry, looked up): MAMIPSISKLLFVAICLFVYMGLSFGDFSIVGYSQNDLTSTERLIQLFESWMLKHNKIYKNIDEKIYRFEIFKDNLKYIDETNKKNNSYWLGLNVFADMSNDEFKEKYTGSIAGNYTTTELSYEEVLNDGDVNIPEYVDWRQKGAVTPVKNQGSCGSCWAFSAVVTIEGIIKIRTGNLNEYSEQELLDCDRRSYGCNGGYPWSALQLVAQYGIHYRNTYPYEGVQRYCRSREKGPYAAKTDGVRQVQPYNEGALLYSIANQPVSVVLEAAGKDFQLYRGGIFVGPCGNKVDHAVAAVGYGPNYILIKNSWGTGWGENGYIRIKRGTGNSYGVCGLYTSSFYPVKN
Active calls of the source: *; ? = inconclusive; . = not tested or not shown. The call rests on the fitted dose curve; in most records, active means well fitted curve in the direction sought with a large enough effect; inconclusive means small, poorly fitted or top-dose-only effect, or another doubt; inactive means no such curve, though single readings can be large; an effect the other way counts as inactive or inconclusive. Potency means the concentration at half of the fitted maximal effect.

SMILES	Cruzain Triton	Cruzain noTriton	Papain counter
N#Cc1nc(Nc2cccc(-c3ccccc3)c2)nc(NC2CCCC2)n1	.	.	2.51µM*
CC(NC(=O)c1ccc(NC(=O)c2nsc3ccccc23)cc1)c1ccccc1 (configuration not stated)	0.8%	-6.8%	.
COC(=O)Cn1c(=NC(=O)c2ccc(Cl)s2)sc2cc(C)ccc21	22.4µM*	20µM*	14.1µM*
Cc1ccc(OCC(O)C(C)NC(C)C)c2c1CCC2 (configuration not stated)	-4.1%	8.6%	.
O=c1cc(-c2ccccc2)n2c(SCc3ccc(F)cc3)nnc2[nH]1	-1.7%	-3.5%	.
CCOC(=O)c1noc2ncnc(NCc3ccccc3OC)c12	-5.4%	-11.2%	.
CCc1ccc(CNc2ccc(O)cc2)cc1	-20.7%	31.6µM*	.
CC(C)[C@H]1COC(c2cc(Cl)cc(Cl)c2)=N1	3.5%	1.8%	.
COCC(C)NC(=O)Cn1c(SCc2ccccc2)nc2ccccc21 (configuration not stated)	.	.	-7.8%
COc1ccc(OC)c(CNC(=O)c2ccc(C)c(NC(=O)c3nsc4ccccc34)c2)c1	0.7%	-6.3%	.
Cc1cc(C)c(NC(=O)Cn2c(=O)oc3cc(S(=O)(=O)N4CCCCCC4)ccc32)c(C)c1	-5.7%	10.6%	.
CC(=O)Nc1sc(NC(=O)c2ccccc2)nc1-c1cccs1	0.2%	-4.8%	.
COc1ccc(Cl)cc1NS(=O)(=O)c1cc(Cl)ccc1OC	-1.7%	1.9%	.
COc1ccc(-c2nn3c(-c4cc(-c5ccccc5)n[nH]4)nnc3s2)cc1	.	.	-13.3%
CN1CCN(C(=O)c2nc3ccc(Cl)cc3[nH]2)CC1	-4.8%	-5.3%	.
COc1ccc(OCCn2c(CCNC(=O)C3CCCCC3)nc3ccccc32)cc1	.	.	-16.9%
O=C(CSc1nc2cc(Cl)ccc2c(=O)n1Cc1ccco1)Nc1ccc(S(=O)(=O)N2CCOCC2)cc1	-4.8%	?	.
CCn1nc(-c2ccccc2)nc2c(=O)n(C)c(=O)nc1-2	2.24µM*	1.26µM*	3.8%
Cc1ccc(CNc2nc(N)c([N+](=O)[O-])c(NCc3ccccc3)n2)cc1	-1.6%	?	.
CCOc1ccc(CN2C(=O)c3ccccc3Sc3ccc(C(=O)NCc4ccc5c(c4)OCO5)cc32)cc1	-2.3%	10µM*	1.1%
O=C(c1cnccn1)N1CCC2(CC1)CN(c1ccncc1)C2	3.0%	-4.1%	.
CCc1ccc(C2CC(=O)c3c([nH]c(C(=O)OCCOc4ccccc4)c3C)C2)cc1 (configuration not stated)	-2.0%	3.1%	.
COc1cccc(CNC(=O)C2CCC(CNS(=O)(=O)c3ccc(Br)s3)CC2)c1 (configuration not stated)	-5.6%	5.1%	.
O[C@@H]([C@H](O)[C@@H](O)CBr)[C@@H](O)CBr	2.4%	-3.5%	.
O=C(O)[C@H]1C(=CCO)O[C@H]2CC(=O)N12	0.0%	-0.2%	.
SMILES	Cruzain Triton	Cruzain noTriton	Papain counter
CCOC(=O)c1sc(NC(=O)c2ccncc2)c(C#N)c1C	-11.8%	-8.8%	.
Cc1cccc(C(=O)Nc2nnc(S(=O)(=O)N3CCCc4ccccc43)s2)c1	-1.7%	-4.0%	.
CC(C)CC(NC(=O)C(Cc1ccc(OCc2ccccc2)cc1)NC(=O)OC(C)(C)C)C(N)=O (configuration not stated)	-1.3%	-2.2%	.
COc1cccc(C(=O)CC2c3c(c(Br)c4c(c3OC)OCO4)CCN2C)c1 (configuration not stated)	-2.3%	-16.7%	.
COc1cccc(OC)c1-c1nn2c(-c3n[nH]c4c3CCC4)nnc2s1	.	.	15.8µM*
Cc1cccc(OCCn2c(CCNC(=O)C3CCCCC3)nc3ccccc32)c1	.	.	-1.2%
O=C(CSc1nccn1-c1ccc(Cl)cc1)Nc1cccc2ccccc12	-7.7%	9.1%	.
COc1cc2c(cc1O)C[C@H]1c3c(cc(OC)c(O)c3-2)CCN1C	-3.9%	0.1%	.
O=C(CCN1CCCCC1)c1ccccc1	-4.9%	-13.2%	.
COCC(C)NC(=O)CSc1nc2ccccc2n1CCc1ccccc1 (configuration not stated)	0.3%	9.8%	.
S=C(NC1CCCCC1)N(CCc1nc2ccccc2[nH]1)C1CCCC1	12.6µM*	10.5%	6.6%
Brc1ccc(CNCCCSc2nnnn2-c2ccccc2)cc1	-3.5%	-12.0%	.
Cc1ccc(C)c(OCCn2cc(/C=C(\C#N)C(=O)NCc3ccco3)c3ccccc32)c1	-4.1%	?	.
CC(C)C[C@H](NC(=O)OC(C)(C)C)c1nnc(SCc2ccccc2)o1	-2.5%	11.6%	.
CC(C)(C)c1ccc(C(=O)NNc2ncnc3c2cnn3-c2ccc(Cl)cc2)cc1	0.7%	-1.4%	.
O=C(NCCc1nc2ccccc2n1CCCOc1cccc2ccccc12)C1CCCCC1	.	.	-28.3%
CCn1nc(-c2ccc(C)cc2)nc2c(=O)n(C)c(=O)nc1-2	.	.	-3.1%
COc1cc(NC(=O)c2cc3c(=O)n(Cc4ccco4)ccc3nc2C)cc(OC)c1OC	-3.2%	20.6%	.
O=C(NC(=S)Nc1cccc(Cl)c1N1CCCC1)c1ccc(-c2cccc([N+](=O)[O-])c2)o1	-3.4%	3.16µM*	7.5%
CN1C(=O)C(=Cc2ccccc2Oc2ccc(Cl)c(F)c2)C(=O)N(C)C1=O	-0.6%	6.8%	.
Cc1ccc(CNC(=O)CSc2ncc(S(=O)(=O)c3ccc(C)c(Cl)c3)c(=O)[nH]2)cc1	-11.8%	?	.
CCOC(=O)N1CCC(=C2c3ccc(Cl)cc3CCc3cccnc32)CC1	-5.4%	?	-8.7%
O=C(Nc1ccccc1)c1ccc(-n2nncc2-c2ccccc2)cc1	.	.	1.5%
Cc1cc(O)c(C=O)c2c1C(=O)Oc1c(COC(=O)/C=C/C(=O)O)c(O)c(C(=O)O)c(C)c1O2	1.9%	11.3%	.
CCOc1nc(C#N)nc(N2CCOCC2)n1	.	.	3.98µM*
SMILES	Cruzain Triton	Cruzain noTriton	Papain counter
O=C(CSc1ccccc1)Nc1nc2ccccc2[nH]1	-7.2%	-2.7%	.
CCCCCCCCCCCCCCCC(=O)N[C@H](CN1CCOCC1)[C@H](O)c1ccccc1	-2.3%	2.3%	.
Cc1cccc(C2=NN(c3ccc(Br)cc3)[C@@H](C(=O)N3CCOC3=O)[C@@H]2C)c1	-0.2%	28.2µM*	.
O=C(c1ccccc1)c1ccc(OCCCN2CCCCC2)cc1	3.9%	6.8%	.
CCOc1ccc(/C=C2/SC(=S)N(n3c(C)ccc3C)C2=O)cc1	-6.4%	-41.1%	.
COc1ccc(Br)cc1/C=N/NC(=O)c1ccc(COc2ccc3c(c2)CCC3)o1	-10.5%	-25.6%	.
C=C(C(=O)O)[C@@H]1CC[C@@]2(C)CCC[C@](C)(O)[C@@H]2C1	0.1%	-6.5%	.
CCc1cc2c(=O)[nH]c(-c3ccncc3)nc2s1	8.91µM*	?	-38.8%
COc1cccc(NC(=O)Cn2c(=O)n(CCCC(=O)NCc3ccc4c(c3)OCO4)c(=O)c3ccccc32)c1	-3.7%	10.7%	.
CCC(Sc1nc2cc(OC)c(OC)cc2c(=O)n1CCc1ccc(Cl)cc1)C(=O)NCCOC (configuration not stated)	0.7%	15.5%	.
CC(C)OC(=O)c1c(N)n(Cc2ccco2)c2nc3ccccc3nc12	11.2µM*	12.6µM*	-2.2%
COCCOC(=O)c1c(N)n(Cc2ccco2)c2nc3ccccc3nc12	-4.6%	-0.5%	.
Cc1ccc(NC(=O)c2cnc(SCC(=O)N3CCOCC3)n(C)c2=O)cc1	0.7%	-4.6%	.
